Data reported in PubChem BioAssay (Tox21).
Inconclusive results are not listed. Where a call stands in place of a potency, no number is given. Calls of active or inactive are those of the source. Unless noted, calls follow the shape of the dose curve; as a rule, active = well fitted curve in the direction sought with a large enough effect in the repeat runs; inconclusive = weak or mixed curves; inactive = no such curve, though single readings can be large; an effect the other way counts as inactive or inconclusive.

Legend:
[1] = biological target: Aryl hydrocarbon receptor (Homo sapiens) (UniProt P35869); assay: qHTS assay to identify small molecule that activate the aryl hydrocarbon receptor (AhR) signaling pathway (AID 743085); also: nearly all actives have a fitted effect of over 15% in size; also: potency is read from the fitted curve at half-maximal effect;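 as to activation: HG2L7.5c1 human HepG2 liver cells with stably integrated DRE-driven firefly reporter; series mostly up to about 70 µM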
Chain of Aryl hydrocarbon receptor (Homo sapiens) (P35869 whole entry, looked up): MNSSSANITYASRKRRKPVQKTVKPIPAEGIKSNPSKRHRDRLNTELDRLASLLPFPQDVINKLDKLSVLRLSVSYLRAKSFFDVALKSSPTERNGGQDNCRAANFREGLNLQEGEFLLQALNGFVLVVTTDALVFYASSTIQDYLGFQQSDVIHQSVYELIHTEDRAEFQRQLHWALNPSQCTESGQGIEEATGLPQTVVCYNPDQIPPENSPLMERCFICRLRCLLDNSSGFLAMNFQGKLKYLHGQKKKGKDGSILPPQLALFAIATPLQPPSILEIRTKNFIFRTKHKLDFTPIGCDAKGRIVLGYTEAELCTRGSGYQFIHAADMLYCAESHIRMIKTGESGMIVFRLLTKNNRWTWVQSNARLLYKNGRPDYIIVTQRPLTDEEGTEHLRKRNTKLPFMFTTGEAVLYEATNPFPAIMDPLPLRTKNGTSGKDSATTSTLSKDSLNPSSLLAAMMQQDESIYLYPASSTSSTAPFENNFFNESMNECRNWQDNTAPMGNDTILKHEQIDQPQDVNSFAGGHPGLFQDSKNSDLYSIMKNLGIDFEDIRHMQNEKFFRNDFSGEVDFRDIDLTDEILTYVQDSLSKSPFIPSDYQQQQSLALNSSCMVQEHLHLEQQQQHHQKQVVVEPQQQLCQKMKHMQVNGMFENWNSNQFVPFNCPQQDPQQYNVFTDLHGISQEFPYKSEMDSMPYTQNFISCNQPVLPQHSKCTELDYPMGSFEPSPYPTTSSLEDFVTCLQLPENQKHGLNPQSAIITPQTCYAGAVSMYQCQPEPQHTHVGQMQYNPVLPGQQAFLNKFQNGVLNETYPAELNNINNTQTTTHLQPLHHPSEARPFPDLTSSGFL
In short: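 A multiplexed format paired cell viability (CellTiter-Fluor fluorescence) with AhR-dependent luciferase output (ONE-Glo luminescence) in the same wells of HepG2 DRE-luc cells after 24 h compound exposure at 37C.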

[2] = qHTS assay to identify small molecule that activate the aryl hydrocarbon receptor (AhR) signaling pathway - cell viability counter screen (AID 743086);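 also: HepG2 liver cells carrying the AhR DRE luciferase reporter; series mostly up to about 70 µM; nearly all actives have a fitted effect of over 45% in size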
In short: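 HepG2-AhR-luc (HG2L7.5c1) cells, 4000/well, treated 24 h at 37 C with compound; viability measured as CellTiter-Fluor fluorescence after 30 min in the same wells as the luciferase read.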

[3] = biological target: Peroxisome proliferator-activated receptor gamma (Homo sapiens) (UniProt P37231); assay: qHTS assay to identify small molecule agonists of the peroxisome proliferator-activated receptor gamma (PPARg) signaling pathway (AID 743094; active = well fitted activation curve with a large enough effect in the signal ratio in the repeat runs, not every such curve was filed as active; the % refers to the signal ratio)
Chain of Peroxisome proliferator-activated receptor gamma (Homo sapiens) (P37231 whole entry, looked up): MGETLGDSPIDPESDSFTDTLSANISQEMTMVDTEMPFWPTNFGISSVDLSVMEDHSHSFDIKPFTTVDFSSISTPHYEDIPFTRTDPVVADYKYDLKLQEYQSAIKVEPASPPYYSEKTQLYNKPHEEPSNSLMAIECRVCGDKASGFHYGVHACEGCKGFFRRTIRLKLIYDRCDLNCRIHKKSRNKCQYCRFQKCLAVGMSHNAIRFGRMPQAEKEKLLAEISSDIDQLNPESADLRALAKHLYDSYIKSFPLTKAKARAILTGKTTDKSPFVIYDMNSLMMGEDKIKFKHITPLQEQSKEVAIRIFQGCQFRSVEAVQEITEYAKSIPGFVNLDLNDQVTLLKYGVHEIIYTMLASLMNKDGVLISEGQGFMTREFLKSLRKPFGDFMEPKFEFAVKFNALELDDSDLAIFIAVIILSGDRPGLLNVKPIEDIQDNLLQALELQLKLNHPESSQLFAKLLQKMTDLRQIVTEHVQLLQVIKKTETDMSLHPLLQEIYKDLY
In short: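 Quantitative HTS agonist mode: stable HEK293H line with UAS-beta-lactamase reporter under PPARg control, 17 h compound exposure at 37C, fluorescence after 1 h FRET substrate loading at room temperature.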

[4] = biological target: Peroxisome proliferator-activated receptor gamma (Homo sapiens) (UniProt P37231); assay: qHTS assay to identify small molecule antagonists of the peroxisome proliferator-activated receptor gamma (PPARg) signaling pathway (AID 743191; calls by dose curve; also: series mostly up to about 63 µM; nearly all actives have a fitted effect of over 30% in size)
In short: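 GeneBLAzer PPARg UAS-bla HEK293H cells, 5 h post-plating, exposed to compounds 17 h at 37C. LiveBLAzer B/G FRET substrate added for 1 h at room temperature; beta-lactamase reporter read by fluorescence intensity.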

[5] = qHTS assay to identify small molecule antagonists of the peroxisome proliferator-activated receptor gamma (PPARg) signaling pathway - cell viability counter screen (AID 743194); also: nearly all actives have a fitted effect of over 55% in size
In short: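 Cytotoxicity counter screen in PPARg-bla HEK293H cells, same wells as reporter assay. Compounds plus 50 nM rosiglitazone (final) for 17 h at 37 C, then viability read by CellTiter-Glo luminescence.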

[6] = qHTS assay for small molecule agonists of the antioxidant response element (ARE) signaling pathway (AID 743202; active = well fitted activation curve with a large enough effect in the signal ratio in the repeat runs, not every such curve was filed as active; the % refers to the signal ratio)
In short: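 Agonist mode reporter screen: HepG2 cells with ARE-controlled beta-lactamase are incubated with test compounds for 16 h at 37 C, and beta-lactamase activity is measured as fluorescence of cleaved B/G FRET substrate.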

[7] = qHTS assay for small molecule agonists of the antioxidant response element (ARE) signaling pathway - cell viability counter screen (AID 743203; calls by dose curve; also: nearly all actives have a fitted effect of over 55% in size)
In short: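 Seeded at 2,000 cells/well, ARE-bla HepG2 cells were incubated 5 hrs before compound addition. After 16 hrs of treatment at 37C with 5% CO2, CellTiter-Glo reagent was added and luminescence read 30 min later.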

[8] = qHTS assay for small molecule activators of the heat shock response signaling pathway (AID 743210; active = well fitted activation curve with a large enough effect in the signal ratio in the repeat runs, with a control signal flat, not every such curve was filed as active; the % refers to the signal ratio;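 also: HeLa cells with beta-lactamase reporter driven by heat shock elements; series mostly up to about 63 µM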)
In short: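 Quantitative high-throughput format using an engineered HeLa line in which heat shock response elements drive beta-lactamase; after 5 h with compound, cells received a B/G FRET substrate and fluorescence was read.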

[9] = qHTS assay to identify small molecule agonists of the peroxisome proliferator-activated receptor delta (PPARd) signaling pathway - cell viability counter screen (AID 743211); also: nearly all actives have a fitted effect of over 55% in size
In short: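 Tox21 library compounds, delivered in DMSO, were incubated 17 h with PPARd-bla HEK293H cells; cytotoxicity was taken from CellTiter-Glo luminescence read 30 min after reagent addition.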

[10] = biological target: Peroxisome proliferator-activated receptor delta (Homo sapiens) (UniProt Q03181); assay: qHTS assay to identify small molecule agonists of the peroxisome proliferator-activated receptor delta (PPARd) signaling pathway (AID 743212; calls by dose curve)
Chain of Peroxisome proliferator-activated receptor delta (Homo sapiens) (Q03181 whole entry, looked up): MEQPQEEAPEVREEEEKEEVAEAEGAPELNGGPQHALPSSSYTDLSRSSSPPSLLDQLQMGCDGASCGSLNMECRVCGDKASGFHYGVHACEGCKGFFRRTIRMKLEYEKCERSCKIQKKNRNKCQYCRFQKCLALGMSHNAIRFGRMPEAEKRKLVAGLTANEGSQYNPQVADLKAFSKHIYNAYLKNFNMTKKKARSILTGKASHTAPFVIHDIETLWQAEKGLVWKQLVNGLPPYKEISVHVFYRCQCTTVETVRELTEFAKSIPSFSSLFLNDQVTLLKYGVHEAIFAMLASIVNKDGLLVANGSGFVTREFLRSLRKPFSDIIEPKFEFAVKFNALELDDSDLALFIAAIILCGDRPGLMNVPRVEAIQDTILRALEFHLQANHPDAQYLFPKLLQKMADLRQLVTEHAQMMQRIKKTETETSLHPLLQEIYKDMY
In short: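 Quantitative high-throughput agonist screen in a HEK293H beta-lactamase reporter line under UAS control. Compounds in DMSO, at 37 C. Fluorescence read after 2 h with FRET substrate at room temperature.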

[11] = qHTS assay to identify small molecule antagonists of the peroxisome proliferator-activated receptor delta (PPARd) signaling pathway - cell viability counter screen (AID 743213); also: nearly all actives have a fitted effect of over 50% in size
In short: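 Same-well viability: cells pre-incubated 5 h, dosed with compound plus 300 nM L165041, kept 17 h at 37 C, FRET substrate 2 h RT, then CellTiter-Glo 30 min RT and luminescence.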

[12] = biological target: Peroxisome proliferator-activated receptor delta (Homo sapiens) (UniProt Q03181); assay: qHTS assay to identify small molecule antagonists of the peroxisome proliferator-activated receptor delta (PPARd) signaling pathway (AID 743215; active = well fitted inhibition curve with a large enough effect in the signal ratio in the repeat runs, not every such curve was filed as active; the % refers to the signal ratio;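 also: cells stimulated with agonist L165041 at 300 nM final during compound exposure; series mostly up to about 62 µM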)
In short: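 Inhibition of L165041-driven (300 nM final) PPARd signaling is scored in HEK293H UAS-bla cells. Exposure lasts 17 h at 37 C; beta-lactamase activity is then read by FRET substrate fluorescence after 2 h at room temperature.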

[13] = biological target: Bile acid receptor (Homo sapiens) (UniProt Q96RI1); assay: qHTS assay to identify small molecule antagonists of the farnesoid-X-receptor (FXR) signaling pathway (AID 743217; active = well fitted inhibition curve with a large enough effect in the signal ratio in the repeat runs, not every such curve was filed as active; the % refers to the signal ratio)
Chain of Bile acid receptor (Homo sapiens) (Q96RI1 whole entry, looked up): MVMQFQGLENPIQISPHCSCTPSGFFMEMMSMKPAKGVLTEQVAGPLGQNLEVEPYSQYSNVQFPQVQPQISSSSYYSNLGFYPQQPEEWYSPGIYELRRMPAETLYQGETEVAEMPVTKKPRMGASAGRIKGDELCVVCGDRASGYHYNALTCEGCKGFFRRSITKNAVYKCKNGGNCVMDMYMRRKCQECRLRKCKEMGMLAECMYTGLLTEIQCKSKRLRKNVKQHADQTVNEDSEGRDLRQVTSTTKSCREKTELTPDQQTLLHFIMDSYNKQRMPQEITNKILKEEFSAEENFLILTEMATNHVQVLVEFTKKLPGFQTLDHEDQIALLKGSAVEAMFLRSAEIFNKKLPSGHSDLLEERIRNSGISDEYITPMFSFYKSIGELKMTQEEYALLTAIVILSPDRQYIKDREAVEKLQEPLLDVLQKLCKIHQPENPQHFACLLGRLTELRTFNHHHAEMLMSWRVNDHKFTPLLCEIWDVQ
In short: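 Antagonist mode against 50 uM (final) chenodeoxycholic acid stimulation in FXR-bla HEK 293T cells, 16 h at 37 °C. Inhibition detected as reduced beta-lactamase activity via LiveBLAzer B/G FRET fluorescence after 2 h at room temperature.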

[14] = qHTS assay to identify small molecule agonists of the farnesoid-X-receptor (FXR) signaling pathway - cell viability counter screen (AID 743218); also: nearly all actives have a fitted effect of over 45% in size
In short: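 Cytotoxicity counter-screen run in parallel, same wells: FXR-UAS-bla HEK 293T cells dosed 16 h at 37 C, viability read by CellTiter-Glo luminescence after 30 min at room temperature.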

[15] = biological target: Bile acid receptor (Homo sapiens) (UniProt Q96RI1); assay: qHTS assay to identify small molecule agonists of the farnesoid-X-receptor (FXR) signaling pathway (AID 743220; active = well fitted activation curve with a large enough effect in the signal ratio in the repeat runs, not every such curve was filed as active; the % refers to the signal ratio)
In short: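 Beta-lactamase reporter under UAS control in GeneBLAzer FXR HEK 293T cells (5000/well) measured with LiveBLAzer FRET substrate after 2 h at room temperature. Compound exposure lasted 16 h at 37C.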

[16] = qHTS assay to identify small molecule antagonists of the farnesoid-X-receptor (FXR) signaling pathway - cell viability counter screen (AID 743221; active = well fitted cell-killing curve with a large enough effect in the repeat runs, not every such curve was filed as active; also: nearly all actives have a fitted effect of over 50% in size)
In short: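 Cytotoxicity is taken from ATP luminescence (CellTiter-Glo, 30 min, room temperature) in FXR-bla HEK 293T cells previously incubated 16 h at 37 C with compound and chenodeoxycholic acid at 50 uM final.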

[17] = biological target: Vitamin D3 receptor (Homo sapiens) (UniProt P11473); assay: qHTS assay to identify small molecule agonists of the vitamin D receptor (VDR) signaling pathway (AID 743222; calls by dose curve)
Chain of Vitamin D3 receptor (Homo sapiens) (P11473 whole entry, looked up): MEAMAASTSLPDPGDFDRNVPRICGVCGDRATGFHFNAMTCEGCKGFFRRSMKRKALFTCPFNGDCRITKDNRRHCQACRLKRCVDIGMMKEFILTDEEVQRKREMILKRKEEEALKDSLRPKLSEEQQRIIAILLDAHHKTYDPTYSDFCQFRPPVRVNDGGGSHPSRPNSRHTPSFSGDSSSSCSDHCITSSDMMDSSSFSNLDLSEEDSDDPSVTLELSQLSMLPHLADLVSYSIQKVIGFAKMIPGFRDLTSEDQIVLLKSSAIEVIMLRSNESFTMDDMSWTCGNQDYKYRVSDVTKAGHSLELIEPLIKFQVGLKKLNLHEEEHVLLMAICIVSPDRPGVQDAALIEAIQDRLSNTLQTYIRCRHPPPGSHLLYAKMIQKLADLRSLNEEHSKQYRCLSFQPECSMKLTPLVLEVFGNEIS
In short: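 Quantitative HTS agonist-mode screen: compounds in DMSO were pin-transferred onto VDR-bla cells and incubated 16 h at 37C, 5% CO2. Reporter activity was detected with LiveBLAzer B/G FRET substrate after 2 h at room temperature.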

[18] = biological target: Vitamin D3 receptor (Homo sapiens) (UniProt P11473); assay: qHTS assay to identify small molecule antagonists of the vitamin D receptor (VDR) signaling pathway (AID 743223; active = well fitted inhibition curve with a large enough effect in the signal ratio in the repeat runs, not every such curve was filed as active; the % refers to the signal ratio)
In short: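 Quantitative HTS in VDR-bla reporter cells stimulated with 1alpha,25-dihydroxyvitamin D3, 3 nM final. Compound exposure 16 h, 37C, 5% CO2. Read-out: beta-lactamase FRET substrate fluorescence, 2 h RT.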

[19] = qHTS assay to identify small molecule agonists of the vitamin D receptor (VDR) signaling pathway - cell viability counter screen (AID 743224); also: series mostly up to about 63 µM; nearly all actives have a fitted effect of over 50% in size
In short: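 Viability is measured in the same wells as the VDR-bla reporter assay: after 16 h compound treatment and 2 h substrate loading, CellTiter-Glo is added and luminescence read 30 min later.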

[20] = qHTS assay for small molecule activators of the heat shock response signaling pathway - cell viability counter screen (AID 743209); also: nearly all actives have a fitted effect of over 50% in size
In short: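 First, HSE-bla HeLa cells were seeded at 1500 cells/well and kept overnight at 37 C. Next, compounds were pinned in and incubated 5 h. After the FRET substrate step, CellTiter-Glo was added and luminescence read 30 min later.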

| Structure (SMILES) | Potency [1] | Potency [2] | outcome [3] | Potency [4] | Potency [5] | Potency [6] | Potency [7] | Potency [8] | Potency [9] | outcome [10] | Potency [11] | Potency [12] | outcome [13] | Potency [14] | Potency [15] | Potency [16] | outcome [17] | outcome [18] | Potency [19] | Potency [20] |
| --- | --- | --- | --- | --- | --- | --- | --- | --- | --- | --- | --- | --- | --- | --- | --- | --- | --- | --- | --- | --- |
| O=C(O)CCC(=O)c1ccc(-c2ccccc2)cc1 | inactive | inactive | inactive | inactive | inactive | inactive | inactive | inactive | inactive | inactive | inactive | inactive | inactive | inactive | inactive | inactive | inactive | inactive | inactive |  |
| O=C(O)c1cc(Cl)cc(Cl)c1O | inactive | inactive | inactive | inactive | inactive | inactive | inactive | inactive | inactive |  |  | inactive |  |  |  |  | inactive | inactive | inactive | inactive |
| CCOCCC(=O)OCC | inactive | inactive | inactive | inactive | inactive | inactive | inactive | inactive | inactive | inactive | inactive | inactive |  | inactive |  | inactive | inactive | inactive | inactive | inactive |
| Nc1ccc(NC(=O)c2ccc(N)cc2)cc1 | inactive | inactive | inactive | inactive | inactive | inactive | inactive | inactive | inactive | inactive | inactive | inactive |  | inactive |  | inactive |  |  | inactive | inactive |
| O=C(O)CN1C(=O)c2cccc3cccc(c23)C1=O | inactive | inactive | inactive | inactive | inactive | inactive | inactive | inactive | inactive | inactive |  | inactive |  | inactive |  | inactive | inactive | inactive | inactive | inactive |
| C=CCOC(=O)COCCC(C)C | inactive | inactive | inactive | inactive | inactive | inactive | inactive | inactive | inactive | inactive | inactive | inactive |  |  |  | inactive |  |  | inactive | inactive |
| CC(C)N=C=NC(C)C | inactive | inactive | inactive | inactive | inactive | inactive | inactive | inactive | inactive |  | inactive |  |  |  |  | inactive |  | inactive | inactive |  |
| O=C(c1ccccc1)C1CCC1 | inactive | inactive | inactive | inactive | inactive | inactive | inactive |  | inactive | inactive | inactive |  |  | inactive |  | inactive | inactive | inactive | inactive |  |
| CC(C)(C)C(O)/C=C/c1ccc2c(c1)OCO2 (stereo unspecified) | 11.9 µM (active) | inactive | inactive | inactive | inactive |  | inactive | inactive | inactive | inactive | inactive | inactive | inactive | inactive | inactive | inactive | inactive | inactive | inactive | inactive |
| OCC(CO)n1cnc(-c2ccc(F)cc2)c1-c1ccnc(Oc2ccccc2)n1 | inactive | inactive | inactive | inactive | inactive |  | inactive | inactive | inactive | inactive | inactive | inactive |  | inactive |  | inactive | inactive | inactive | inactive | inactive |
| CC(C)c1ccc(C(=O)N=C(N)N)cc1S(C)(=O)=O | inactive | inactive | inactive | inactive | inactive | inactive | inactive | inactive | inactive | inactive | inactive | inactive |  | inactive |  | inactive | inactive | inactive | inactive | inactive |
| C=Cc1ccc(OC(C)=O)cc1 | inactive | inactive | inactive | inactive | inactive |  | inactive | inactive | inactive | inactive | inactive | inactive |  | inactive |  | inactive | inactive | inactive | inactive | inactive |
| CC[C@@H](CO)NCCN[C@@H](CC)CO | inactive | inactive | inactive | inactive | inactive | inactive | inactive | inactive |  | inactive |  |  |  | inactive |  | inactive |  |  |  | inactive |
| CCc1ccc(C)cc1 | inactive | inactive | inactive | inactive | inactive | inactive | inactive | inactive | inactive | inactive | inactive | inactive | inactive | inactive | inactive | inactive | inactive | inactive | inactive | inactive |
| CC(=O)OCCC1CCCCC1 | inactive | inactive | inactive | inactive | inactive | inactive | inactive | inactive |  | inactive | inactive | inactive |  | inactive |  | inactive | inactive | inactive | inactive | inactive |
| COC(=O)c1sccc1S(N)(=O)=O | inactive | inactive | inactive | inactive | inactive |  | inactive | inactive | inactive | inactive | inactive | inactive | inactive | inactive | inactive | inactive | inactive | inactive | inactive | inactive |
